According to the supplement of paper PMC3334620:
Over roughly 33,000 sequences, “E-score (-0.5 to 0.5)” has its median near -0.013; the highest 2% begin near 0.3. The entries come from a sample that favours the highest values as a whole.

Target: T1, Msn1 (UniProt P22148)
T1 sequence: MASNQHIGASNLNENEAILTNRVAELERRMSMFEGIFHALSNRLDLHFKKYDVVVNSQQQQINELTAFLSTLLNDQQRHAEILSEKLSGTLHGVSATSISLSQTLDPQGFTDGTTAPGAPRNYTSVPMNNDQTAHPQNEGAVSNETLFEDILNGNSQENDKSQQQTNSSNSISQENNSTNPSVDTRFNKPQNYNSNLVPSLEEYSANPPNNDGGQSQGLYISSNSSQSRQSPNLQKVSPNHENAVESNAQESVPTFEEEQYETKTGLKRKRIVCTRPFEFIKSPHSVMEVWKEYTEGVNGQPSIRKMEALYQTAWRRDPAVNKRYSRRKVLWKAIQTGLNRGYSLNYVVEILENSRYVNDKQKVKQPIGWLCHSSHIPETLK
Test: PBM E-score (8-mer binding enrichment) (E-score (-0.5 to 0.5)); higher = stronger / more preferred TF binding
Details: protein concentration: 200 nM; construct: GST-full length
Procedure: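 Universal 'all 10-mer' protein binding microarrays (Agilent AMADID 015681) probed with GST-tagged S. cerevisiae TFs (full-length or DBD) made by in vitro transcription/translation (PURExpress), about 100-200 nM. Bound TF was detected with fluorescent anti-GST. Each ungapped 8-mer (which stands for itself and its reverse complement) is scored by the PBM enrichment score (E-score), a modified Wilcoxon-Mann-Whitney statistic from -0.5 to +0.5, computed with the Universal PBM Analysis Suite. Scale: above 0.35 generally sequence-specific binding.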

Sequence | PBM E-score
CGTCGCAA | 0.0166
CTTTATAA | 0.177
CTTTTGTA | 0.3
ATGCGACG | -0.249
CTGGAGTC | -0.182
GAATGTGA | 0.076
ACAAACAC | 0.337
CCAAATCG | -0.101
GTAGGATA | -0.0803
CACTGCCG | 0.0826
ACCAACAG | -0.127
TGGCCAAA | 0.0563
TTCGACAA | 0.191
AGTTAAAT | 0.0476
CGCTAACC | -0.084
CTGGTATC | -0.0417
CAGAAGTA | 0.104
GTGACATA | 0.328
ATCCTAGA | -0.0654
TGTGCGAA | -0.0498
GGACATGA | 0.467
AGTGGACC | -0.0955
GAGAAACC | -0.0447
ATAAATTA | 0.343
CTACGACC | -0.119

Sequence | PBM E-score
CTGTCCTC | 0.197
ATCGTGCC | 0.0402
CGAGCTAA | -0.0305
AAAAAGAA | 0.036
ACATGTCA | 0.358
ATATCTGA | 0.112
TACAGACA | 0.371
AGGACGAT | -0.0393
ATCACCAA | -0.0626
CGAGGACA | 0.453
AGACATAC | 0.327
AACTTGTC | 0.391
ATAGGGCC | -0.158
AGCGCGTG | -0.133
CTTTATGA | 0.0103
CCAATGAC | -0.00959
ACATTGGC | -0.0178
AATGTCGA | 0.299
AATGAGAG | -0.161
GGTCACAA | -0.0198
CTTTGTAC | 0.322
CCACAAGC | -0.0513
ACGAATCG | 0.0506
AGTCTAAA | 0.0711
CAGTCCTA | 0.0807

Sequence | PBM E-score
CATAGACC | -0.0541
AGCCAATA | -0.113
ATGTCTGG | 0.323
CACATAAC | 0.0195
AACTAGAA | 0.062
AAGCTGGT | -0.026
TGAACTCA | 0.0356
GCTTTCGA | -0.175
AAGCAAGG | -0.0227
ATATCTGG | 0.045
AACGCTAA | -0.0499
ATTGTCAG | 0.218
AGGGCCAT | -0.246
ACCATAAA | 0.173
AGTACTTG | 0.147
CGGTGTCC | 0.304
CGGGGGCA | -0.318
ATGTCTTG | 0.35
CAAAGACC | -0.0488
AGGATGTA | -0.0489
CATATGTA | 0.245
GCGGATCA | -0.116
AATCCAAG | 0.0229
AGACAAAG | 0.364
GCTAGACA | 0.212

Sequence | PBM E-score
CTGACACA | 0.0572
AAAGGACA | 0.445
CAACGACG | -0.0172
ACTAGGAC | 0.426
AACAAATA | 0.211
CTGAGACC | -0.18
TAATGGAA | 0.151
CGAGACAC | 0.183
CGGACACA | 0.371
AAAAGTAA | 0.25
GTGTCCAA | 0.389
GAAATGCC | 0.00283
AATGTCGT | 0.442
AACTTGAA | 0.101
CAGGCCGC | -0.144
ATGTCGCG | 0.387
ACTGGGCC | -0.0731
ACAAAATA | 0.188
AGGTCTAG | -0.134
GGAGGGCC | -0.273
ACTTATAC | 0.0919
CAATGAAA | 0.0415
GACAAATA | 0.483
GCATTTAA | 0.0963
ACCTAAAA | 0.0426

Sequence | PBM E-score
ATCCGGAC | 0.297
ATTTGTAG | 0.162
AGGACTAC | -0.122
AGCCCTGC | -0.252
ATGCAGTC | -0.186
GGTCGCAA | -0.11
GCTAGTGA | -0.00743
AGGAAATC | 0.0408
CATGTCCA | 0.463
CGACAAAA | 0.423
TGAGGAAA | 0.0866
ATGTCCCG | 0.474
GCGGGATA | 0.0848
CAAAGTGC | 0.0233
CCAGCGGC | -0.0286
AATATTAT | 0.208
CCCAAGGG | -0.22
GTCCAAAC | 0.175
ATTATAAG | 0.103
GAAATTAA | 0.34
AGAACAAT | 0.0106
ATATTCCC | 0.0634
GTCCTTAA | 0.433
CTGATGTC | 0.282
AACAATTA | 0.165

Sequence | PBM E-score
ACCTCGAG | -0.0305
ATCCATAA | 0.124
CGACCGCG | -0.0918
ACTCAAAG | 0.0435
ATTACAAT | 0.155
AAATATAT | 0.306
CTGTGTAC | 0.197
GAAGGTGA | -0.0331
ACTCCTCG | -0.00289
GGACAGAC | 0.375
ATTTGAGC | -0.0055
CTATTTCC | 0.063
AAAGTCCT | 0.427
ACGTGTCG | 0.0594
ACGATGTA | 0.00548
AATATTAG | 0.131
AGCTCACC | -0.141
AGGTCCCC | -0.299
TATAATCA | 0.169
CTGTCCGA | 0.275
ATGTCGTG | 0.337
CCCAGACA | 0.199
ACAGGACA | 0.421
AAGTGCGC | -0.108
ACTTGTAT | 0.145

Sequence | PBM E-score
GCTTCTTA | -0.0464
ATTAATTA | 0.0938
ATCTGTTA | 0.183
TTGGAAAA | 0.0431
CCGTGTCA | 0.121
GGCAGACA | 0.079
CTGAACTC | -0.0622
CACAGACC | 0.0741
AACATTCA | -0.0503
AAGTACCA | 0.107
CAAAGTTG | 0.101
ATAGGCCA | -0.0607
AATTAGTA | 0.211
ATTGAGAG | -0.0651
ACAAAAGG | 0.229
TGCGACAA | 0.338
GAGGCGCC | -0.178
CATTCTAG | -0.0107
CTACAAAA | 0.0933
CTTGGACA | 0.44
CTGGAAGC | -0.225
AGACATTA | 0.429
